Experimental data from the supplement of paper PMC12636033.
± gives the standard deviation of the averaged measurements. In all, about 33,000 sequences were measured (“E-score (rank enrichment, -0.5 to 0.5)”: median about -0.0043, highest 2% from about 0.24 on). Only a selection was taken, and the highest values are over-represented in it overall.

test system: 2Sp-muMax20 (muMax20 with two 2,6-bis(methyl)pyridine Cys staples); experiment: PBM 8-mer E-score (E-score (rank enrichment, -0.5 to 0.5)); higher = stronger preferential binding
Procedure: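 Protein binding microarray (universal PBM chip covering all 10-mers in fixed probe flanks) with chemically synthesized human Max(13-93) bHLH-LZ analogs (not full-length Max) bearing noncanonical residues (hArg, Tha, Aib, Nle at 65) and aromatic Cys staples. Read-out per 8-mer (and its reverse complement): E-score (rank-based enrichment, -0.5 to 0.5) and Z-score of median probe intensity.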

| Sequence | PBM 8-mer E-score |
| --- | --- |
| AATATTTC | 0.0962 ± 0.04 |
| CCGCACCG | -0.232 ± 0.037 |
| AGATTGGC | -0.253 ± 0.0034 |
| GGAACATA | 0.0521 ± 0.044 |
| ACTGTGCC | 0.0364 ± 0.042 |
| GCGCAAAC | 0.11 ± 0.026 |
| CTCGCGAC | 0.0452 ± 0.004 |
| CGAAGGAA | -0.209 ± 0.023 |
| AATAACTA | 0.155 ± 0.038 |
| TCGGAAGA | -0.155 ± 0.038 |
| AGTCACGC | 0.26 ± 0.037 |
| AATGCAAC | 0.136 ± 0.035 |
| CATGGCCA | 0.0303 ± 0.016 |
| CTCCTGCC | 0.0184 ± 0.066 |
| ACATGTAA | 0.24 ± 0.04 |
| GCCAGAGC | -0.206 ± 0.099 |
| ATAGCATC | 0.118 ± 0.015 |
| GAATCATC | -0.0799 ± 0.064 |
| AACAATTC | 0.166 ± 0.067 |
| ACGGGTGA | -0.227 ± 0.052 |
| ACGTGGAC | 0.208 ± 0.053 |
| AATGGGTA | 0.0946 ± 0.14 |
| AAGGCCGT | 0.284 ± 0.012 |
| ATACAGTC | 0.0481 ± 0.076 |

| Sequence | PBM 8-mer E-score |
| --- | --- |
| ATGTAAAA | 0.274 ± 0.016 |
| CCCGTGAC | -0.0332 ± 0.029 |
| CCTTGCCA | -0.0434 ± 0.087 |
| ATGTGTGC | -0.0334 ± 0.049 |
| GCGCGTGA | 0.2082 ± 0.00059 |
| CCTTCACA | 0.256 ± 0.018 |
| CTATGAGC | -0.0207 ± 0.088 |
| TAAATGCA | 0.238 ± 0.1 |
| CATATACG | 0.0657 ± 0.013 |
| AGAGTTGC | -0.124 ± 0.013 |
| AACGCCTT | -0.0913 ± 0.021 |
| CACCTTTA | -0.0135 ± 0.041 |
| CTTTCCGA | -0.294 ± 0.038 |
| AATGAATA | 0.259 ± 0.064 |
| ATTAAGGC | 0.0884 ± 0.038 |
| ACATGCAA | 0.0816 ± 0.11 |
| ACCCCGGC | -0.00709 ± 0.083 |
| ATTTGGGA | 0.173 ± 0.068 |
| CCAGCAGG | -0.054 ± 0.077 |
| AATTCCCC | 0.123 ± 0.015 |
| ATCGGGAA | -0.0836 ± 0.067 |
| ACATGTAG | 0.241 ± 0.051 |
| CCATTATA | 0.257 ± 0.045 |
| TAATATTA | 0.343 ± 0.044 |

| Sequence | PBM 8-mer E-score |
| --- | --- |
| GACTAGCC | -0.0736 ± 0.047 |
| GCACAACC | -0.26 ± 0.11 |
| ACAGCCAC | -0.0111 ± 0.073 |
| CATCTAGC | 0.114 ± 0.045 |
| AAGAAGCT | -0.12 ± 0.0019 |
| CCTATATC | -0.0131 ± 0.064 |
| TATTATAA | 0.244 ± 0.079 |
| CAACCTCG | -0.194 ± 0.05 |
| CGTGGCAA | -0.135 ± 0.016 |
| ACCATGTG | 0.262 ± 0.03 |
| CGCTGGAG | -0.172 ± 0.023 |
| CCTTATTC | -0.0629 ± 0.052 |
| CCCGCCCA | 0.396 ± 0.012 |
| TATTTAAA | 0.155 ± 0.05 |
| AAAATCAA | -0.044 ± 0.037 |
| GACATCTC | -0.202 ± 0.052 |
| CGCGGGGA | 0.00762 ± 0.0032 |
| ATACTGAT | 0.2387 ± 0.00027 |
| CATGCTGA | 0.235 ± 0.031 |
| ATATAATG | 0.235 ± 0.0039 |
| ATGTATTA | 0.21 ± 0.014 |
| ATACGCAG | 0.0458 ± 0.043 |
| GTACTAAC | 0.127 ± 0.038 |
| CTGTAGAA | 0.0793 ± 0.045 |

| Sequence | PBM 8-mer E-score |
| --- | --- |
| CGCAGTGA | -0.145 |
| AACGGTCC | -0.298 ± 0.1 |
| AGCTACGC | 0.0669 ± 0.0082 |
| CATTCAAG | -0.108 ± 0.079 |
| CCATGTGC | 0.114 ± 0.025 |
| CTATGATA | 0.0216 ± 0.058 |
| ACGCACAT | 0.24 ± 0.091 |
| CCAATTGC | 0.108 ± 0.012 |
| ATAAGTTA | 0.236 ± 0.025 |
| AGGCGAAA | -0.0363 ± 0.041 |
| CGCCGCCC | 0.00789 ± 0.052 |
| GAAGGTCA | -0.106 ± 0.027 |
| ACATGTGG | 0.364 ± 0.031 |
| CGCGTGAC | 0.286 ± 0.036 |
| AGTATATG | 0.125 ± 0.12 |
| TTAACTAA | 0.248 ± 0.0099 |
| CGCGCTGA | 0.00249 ± 0.09 |
| ACATGTCT | 0.251 ± 0.006 |
| CCCGTGCG | -0.119 ± 0.06 |
| ACATATGC | 0.0823 ± 0.085 |
| ACAATACC | 0.273 ± 0.015 |
| AGTATACA | 0.218 ± 0.026 |
| CGGGTACA | -0.205 ± 0.03 |
| AGCATTAA | 0.209 ± 0.0096 |

| Sequence | PBM 8-mer E-score |
| --- | --- |
| AGTTAACA | 0.145 ± 0.13 |
| TACTGCTA | 0.126 ± 0.038 |
| ATCACATA | 0.187 ± 0.0085 |
| ATACGTAA | 0.119 ± 0.077 |
| TATAATCA | 0.248 ± 0.026 |
| GCTATACA | 0.148 ± 0.0048 |
| TTATATAA | 0.282 ± 0.044 |
| AAGCATGG | 0.221 ± 0.0031 |
| GCTTTTCA | 0.0545 ± 0.063 |
| GATTAATA | 0.274 ± 0.062 |
| CAGCAACG | -0.129 ± 0.075 |
| AGTGGGTA | 0.166 ± 0.0072 |
| TTATTCAA | 0.133 ± 0.037 |
| AATTATCT | 0.235 ± 0.023 |
| CTCTTCAC | 0.129 ± 0.00049 |
| ACAGTGGC | -0.0719 ± 0.054 |
| CATGAGCA | -0.0267 ± 0.017 |
| ACCGTGGC | -0.207 ± 0.036 |
| GACAATAA | 0.188 ± 0.0055 |
| AATGCGTC | -0.0127 ± 0.03 |
| GCAGATCC | -0.0702 ± 0.063 |
| TAAATTGA | 0.123 ± 0.068 |
| GACCCACC | 0.106 ± 0.043 |
| GTGGGCCA | -0.0973 ± 0.051 |

| Sequence | PBM 8-mer E-score |
| --- | --- |
| TGTCTGAA | 0.0107 ± 0.0037 |
| GCCCCAAA | 0.188 ± 0.0029 |
| ACGCGCGG | 0.156 ± 0.098 |
| CTAATTAG | -0.0106 ± 0.077 |
| GCAAAGCA | 0.155 ± 0.058 |
| TGTATACA | 0.315 ± 0.067 |
| ACTCTCTA | 0.158 ± 0.0044 |
| GGATGTTA | 0.196 ± 0.022 |
| GCACATAA | 0.121 ± 0.02 |
| AATGTAAT | 0.189 ± 0.0034 |
| AACAATAC | 0.263 ± 0.0036 |
| AGGACTCA | 0.0578 ± 0.11 |
| CTCATGAG | 0.319 ± 0.028 |
| CGGCCAGC | -0.103 ± 0.0057 |
| AAAATAAA | 0.103 ± 0.018 |
| AGGCACTC | -0.155 ± 0.0063 |
| CATGTGGG | 0.329 ± 0.026 |
| GCAGCGAA | -0.157 ± 0.066 |
| AACCATTG | -0.145 ± 0.014 |
| ATATTGCG | 0.117 ± 0.029 |
| GTTTAATA | 0.203 ± 0.062 |
| AACTATAG | 0.212 ± 0.074 |
| ATGTGAAC | 0.119 ± 0.0064 |
| CCATAATA | 0.161 ± 0.054 |

| Sequence | PBM 8-mer E-score |
| --- | --- |
| AATCCCCA | 0.161 ± 0.02 |
| CCTCTTAG | -0.00532 ± 0.11 |
| CCGCCGCC | -0.00332 ± 0.019 |
| CCACTTTC | 0.123 ± 0.028 |
| CAGCATGC | 0.245 ± 0.055 |
| GGTCTCAC | 0.0156 ± 0.0022 |
| AAACAGAA | 0.168 ± 0.015 |
| CTTTTTCA | 0.0855 ± 0.061 |
| ATCAATGG | 0.0872 ± 0.022 |
| AACGCGTA | -0.0641 ± 0.026 |
| GGTGTTGA | 0.0564 ± 0.02 |
| AGAACGGA | -0.258 ± 0.028 |
| GCTTAGCA | 0.039 ± 0.11 |
| CATGCATG | 0.382 ± 0.024 |
| AGTGAATA | -0.07056 ± 0.00064 |
| GATCGGTA | 0.0193 ± 0.038 |
| AGGACAAT | 0.0666 ± 0.068 |
| TGGTATAA | 0.219 ± 0.019 |
| GTCCAAAA | -0.0163 ± 0.058 |
| AGACTGTC | -0.179 ± 0.036 |
| TGTGCAAA | -0.0258 ± 0.033 |
| ACTGTATA | 0.213 ± 0.085 |
| AAACAATA | 0.101 ± 0.046 |
| GTAATTTA | 0.0251 ± 0.0029 |

| Sequence | PBM 8-mer E-score |
| --- | --- |
| GTGGTAAA | -0.0637 ± 0.0084 |
| AACTACAG | -0.122 ± 0.011 |
| ATTTAAAC | 0.329 ± 0.047 |
| CAATATAA | 0.152 ± 0.1 |
| CGGATAGC | -0.0994 ± 0.018 |
| AAATAGCC | 0.155 ± 0.026 |
| GGGATAAA | 0.0538 ± 0.03 |
| AACCGGAA | -0.0983 ± 0.0079 |
| CTCTTCCC | -0.062 ± 0.011 |
| ATTGTAGG | 0.163 ± 0.04 |
| CATTTATA | 0.141 ± 0.023 |
| ACCCCTAA | 0.163 ± 0.11 |
| CTCATGAA | 0.0567 ± 0.055 |
| AATAATTA | 0.28 ± 0.019 |
| ACCCCACC | 0.236 ± 0.05 |
| CAGCCCCA | 0.196 ± 0.033 |
| CAATTGGG | 0.136 ± 0.037 |
| ACTGCTGC | 0.0474 ± 0.025 |
| ATTAAATA | 0.0773 ± 0.0041 |
| GTCGGCAC | -0.0877 ± 0.06 |
| CTTGTATA | 0.17 ± 0.0046 |
| CCCACCCC | 0.332 ± 0.046 |
| CTTATGCA | 0.0234 ± 0.047 |
| GGGTGAAC | -0.0445 ± 0.0025 |

| Sequence | PBM 8-mer E-score |
| --- | --- |
| ACTACACA | 0.317 ± 0.02 |
| ATGAGCAG | 0.0835 ± 0.083 |
| ACAATAAG | 0.1254 ± 0.001 |
| CAGGATCC | 0.0142 ± 0.1 |
| AAACAATT | 0.252 ± 0.046 |
| CACATTCG | 0.00422 ± 0.036 |
| GAGTTATA | 0.104 ± 0.048 |
| ATACCATC | 0.237 ± 0.021 |
| ATATCCTC | 0.265 ± 0.056 |
| ATAATTAA | 0.183 ± 0.096 |
| AAACATGA | 0.0601 ± 0.067 |
| CACGTGCG | 0.4142 ± 0.0019 |
| TGATTGCA | 0.286 ± 0.081 |
| ACGCCCCA | 0.284 ± 0.013 |
| CAACGGCC | -0.302 ± 0.033 |
| CTCTCAAA | -0.015 ± 0.005 |
| CTACCCTC | 0.0414 ± 0.062 |
| AGTACAAA | 0.134 ± 0.1 |
| AGCATGAC | 0.243 ± 0.051 |
| AAGGTATG | 0.149 ± 0.056 |
| CTTTAAAC | 0.0827 ± 0.097 |
| CACAATAA | 0.0537 ± 0.028 |
